# Test results as given in PubChem BioAssay (NCATS).
# “And” between values parts separate entries of the source, which are not always exact repeats. Equal values may be shown once. Results filed as inconclusive are left out. Some compounds were tested as several samples or in several runs, with calls that do not always agree. The source made the active and inactive calls. Calls come from the whole dose curve; as a rule, active = well fitted cell-killing curve with a large enough effect; inconclusive = small, poorly fitted or top-dose-only effect, or effect the other way; inactive = no such curve, though single readings can be large or run the other way.
# Assay: Viability qHTS for spleen associated tyrosine kinase inhibitor (SYKi) naive MV4-11 cells (AID 1963823); note: nearly all actives have a fitted effect of over 40% in size
# Conditions: MV4-11 AML viability, CellTiter-Glo luminescence, 72 h; series mostly up to 45 µM; viability (% of control): at the top concentration
# In short: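 qHTS, SYK inhibitor-naive MV4-11; 500 cells/well; 72 hr compound exposure, 37 C; CellTiter-Glo added, 10 min RT; luminescence read.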
# Potency is the fitted concentration of half-maximal effect.
row,SMILES,Potency
1,COc1cc(Oc2ccnc3cc(OC)c(OC)cc23)ccc1NC(=O)NC(C)c1nccs1 (centres undefined),inactive and 7.42 µM (active)
2,C=CC(=O)Nc1cccc(Oc2nc(Nc3ccc(N4CCN(C)CC4)cc3OC)ncc2Cl)c1,1.64 µM (active) and 1.66 µM (active)
3,O=C(/C=C/c1cccnc1)NCCCCC1CCN(C(=O)c2ccccc2)CC1,5.3 nM (active)
4,C=CCNC1=C2CC(C)CC(OC)C(O)C(C)/C=C(\C)C(OC(N)=O)C(OC)/C=C/C=C(\C)C(=O)NC(=CC1=O)C2=O (centres undefined),93.4 nM (active)

# Assay: Viability qHTS for spleen associated tyrosine kinase inhibitor (SYKi) drug resistant MV4-11 cells (AID 1963824); note: nearly all actives have a fitted effect of over 35% in size
# Conditions: SYKi-resistant MV4-11 viability, CellTiter-Glo, 72 h; series mostly up to 45 µM; viability, % of control: at the top concentration
# In short: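 SYK-inhibitor-resistant MV4-11 AML cells were seeded at 500 per well onto compound and cultured 72 hours (37 °C, 5% CO2). CellTiter-Glo was then added, and after 10 min at room temperature, luminescence gave viability.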
SMILES,"viability, % of control",Potency
NCCCC[C@H](N[C@@H](CCc1ccccc1)C(=O)O)C(=O)N1CCC[C@H]1C(=O)O,88.3% (inactive),–
C[C@H]1CNC(=O)c2cnn3ccc(nc23)N[C@H](C)c2cc(F)ccc2O1,–,934 nM (active)
C[C@]12C=CC(=O)C=C1CC[C@H]1[C@@H]3C[C@@H](O)[C@](O)(C(=O)CO)[C@@]3(C)C[C@H](O)[C@@]12F,83.6% (inactive),–
NNc1nnc(NN)c2ccccc12,72.3% (inactive),–
C/C=C/C[C@@H](C)C(=O)[C@H]1C(=O)N[C@@H](C(C)C)C(=O)N(C)CC(=O)N(C)[C@@H](CC(C)C)C(=O)N[C@@H](C(C)C)C(=O)N(C)[C@@H](CC(C)C)C(=O)N[C@@H](C)C(=O)N[C@H](C)C(=O)N(C)[C@@H](CC(C)C)C(=O)N(C)[C@@H](CC(C)C)C(=O)N(C)[C@@H](C(C)C)C(=O)N1C,–,4070 nM (active)
CN(C[C@@H]1COCCO1)S(=O)(=O)Nc1ccc2ccc3ncc(-c4cnn(C)c4)cc3c(=O)c2c1,–,461 nM (active)
COCC(=O)Nc1c(I)c(C(=O)NCC(O)CO)c(I)c(C(=O)N(C)CC(O)CO)c1I (centres undefined),90% (inactive),–
Cc1ccc2nc(NC(=O)CSc3nc4c(c(=O)n3-c3ccccc3)SCC4)sc2c1,84.3% (inactive),–
CCCNC(=O)[C@H]1O[C@@H]1C(=O)N[C@H](C(=O)N1CCC[C@H]1C(=O)OC)C(C)CC (some centres undefined),–,934 nM (active)
CCCCCCC[N+](CC)(CC)CCCCc1ccc(Cl)cc1,–,2110 nM (active)
CCN(CC)CCOC(=O)C(c1ccccc1)C1CCCCC1 (centres undefined),1.52% (inactive),–
Cc1nc(N)sc1-c1ccnc(Nc2ccc(N3CCOCC3)cc2)n1,–,164 nM (active)
COC(=O)C1=C(C)NC(c2ncc(F)cc2F)=N[C@H]1c1ccc(F)cc1Cl,–,9340 nM (active)
CCNC(=O)NCc1cccc(Cl)c1,82.5% (inactive),–
Nc1ncnc2c1nc(Cl)n2[C@@H]1O[C@H](CO)[C@@H](O)[C@@H]1O,–,2950 nM (active)
CC[C@H](CC#N)OC(=O)N[C@@H](C)c1cccc(NC(=O)Nc2ccc(-c3cnco3)c(OC)c2)c1,–,231 nM (active) and 263 nM (active)
CCc1nc(C(N)=O)c(Nc2ccc(N3CCC(N4CCN(C)CC4)CC3)c(OC)c2)nc1NC1CCOCC1,–,11.4 nM (active) and 26.3 nM (active)
C=C1C(=O)O[C@H]2C[C@H](C)C(/C=C/C(C)=O)=CC[C@H]12,–,934 nM (active)
CN(C)CCCOC1(Cc2ccccc2)CCCCCC1,79.5% (inactive),–
CN(C)CCN1C(=O)c2cccc3cc(NC(N)=O)cc(c23)C1=O,–,4170 nM (active)
COc1ccc2cc1Oc1cc3c(cc1OC)CC[N+](C)(C)[C@H]3Cc1ccc(cc1)Oc1c(OC)c(OC)cc3c1[C@@H](C2)[N+](C)(C)CC3,63.4% (inactive),–
Cc1ccc2c(n1)Oc1ccc(C(C)C(=O)OCC(=O)N(C)C)cc1C2 (centres undefined),70% (inactive),–
NC(=O)Nc1sc(-c2ccc(F)cc2)cc1C(N)=O,–,3320 nM (active)
CCOc1cc(C(=O)N2CCC(N3CCN(C)CC3)CC2)ccc1Nc1ncc2c(n1)N(C1CCCC1)c1ccccc1C(=O)N2C,–,651 nM (active) and 934 nM (active)
Cn1c(=O)c(F)c(Nc2ccc(I)cc2F)c2c(=O)n(C[C@@H](O)CO)cnc21,–,23.5 nM (active)
CO[C@H]1O[C@@H]2O[C@@]3(C)CC[C@H]4[C@H](C)CC[C@@H]([C@H]1C)[C@@]24OO3,–,934 nM (active)
N[C@@H](Cc1ccc(O)cc1)C(=O)O,81.6% [at 9.25 µM] (inactive),–
COC(=O)Nc1nc2ccc(C(=O)C3CC3)cc2[nH]1,–,750 nM (active)
O=C(O)CCC(=O)c1ccc(-c2ccccc2)cc1,82.9% (inactive),–
Cc1cc(C(=O)Nc2cc(Nc3ccc4c(/C=C/c5ccccn5)n[nH]c4c3)ccc2F)n(C)n1,–,9.2 µM (active) and 5.25 µM (active)
